Measurements from the supplement of paper PMC10849652.
The full data set covers some 7,900 targets. This sample favours those with a hit. About 0.6% of all pairs of compound and target were hits.

Compound: c1cn2cc(-c3ccc4cn[nH]c4c3)nc(Nc3ccc(N4CCOCC4)cc3)c2n1 [entospletinib]
Test: log2 fold change, soluble protein after heating vs DMSO (PISA); higher = thermal stabilisation; K562 cells, 10 uM, 30 min; active = over 0.2 and 3.5 SD of the protein, either way, in both replicates (recomputed)
Procedure, shortened: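 Soluble protein was quantified by TMTpro 16plex LC-MS/MS after channel sums were equalised. It was obtained as the supernatant after 21,000xg for 90 min from pooled aliquots of K562 cells (2×10^6 cells/mL, 10 μM compound, 30 min) heated for 3 min across 48°C-58°C and extracted in PBS with 0.5% NP-40 at 4°C. Thermal stability values are relative to control samples and come from duplicates. They are given as log2 fold changes.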

Sequence of UniProt P63208 (P63208 whole entry, looked up): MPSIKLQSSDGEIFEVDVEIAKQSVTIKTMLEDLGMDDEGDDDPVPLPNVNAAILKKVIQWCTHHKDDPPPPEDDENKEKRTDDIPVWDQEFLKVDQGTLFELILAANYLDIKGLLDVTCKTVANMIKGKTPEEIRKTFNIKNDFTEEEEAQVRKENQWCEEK
Sequence of UniProt Q99961 (Q99961 whole entry, looked up): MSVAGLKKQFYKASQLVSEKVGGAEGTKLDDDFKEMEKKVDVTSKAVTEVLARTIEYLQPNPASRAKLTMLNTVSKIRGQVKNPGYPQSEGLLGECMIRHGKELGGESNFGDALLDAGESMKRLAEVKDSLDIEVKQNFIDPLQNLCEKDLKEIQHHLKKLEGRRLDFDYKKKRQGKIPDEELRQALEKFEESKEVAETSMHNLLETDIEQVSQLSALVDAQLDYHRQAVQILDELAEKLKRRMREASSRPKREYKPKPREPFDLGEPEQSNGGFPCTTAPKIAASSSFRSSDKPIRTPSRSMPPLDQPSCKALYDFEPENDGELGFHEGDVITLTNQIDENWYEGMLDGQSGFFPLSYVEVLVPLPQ
Sequence of UniProt O95486 (O95486 whole entry, looked up): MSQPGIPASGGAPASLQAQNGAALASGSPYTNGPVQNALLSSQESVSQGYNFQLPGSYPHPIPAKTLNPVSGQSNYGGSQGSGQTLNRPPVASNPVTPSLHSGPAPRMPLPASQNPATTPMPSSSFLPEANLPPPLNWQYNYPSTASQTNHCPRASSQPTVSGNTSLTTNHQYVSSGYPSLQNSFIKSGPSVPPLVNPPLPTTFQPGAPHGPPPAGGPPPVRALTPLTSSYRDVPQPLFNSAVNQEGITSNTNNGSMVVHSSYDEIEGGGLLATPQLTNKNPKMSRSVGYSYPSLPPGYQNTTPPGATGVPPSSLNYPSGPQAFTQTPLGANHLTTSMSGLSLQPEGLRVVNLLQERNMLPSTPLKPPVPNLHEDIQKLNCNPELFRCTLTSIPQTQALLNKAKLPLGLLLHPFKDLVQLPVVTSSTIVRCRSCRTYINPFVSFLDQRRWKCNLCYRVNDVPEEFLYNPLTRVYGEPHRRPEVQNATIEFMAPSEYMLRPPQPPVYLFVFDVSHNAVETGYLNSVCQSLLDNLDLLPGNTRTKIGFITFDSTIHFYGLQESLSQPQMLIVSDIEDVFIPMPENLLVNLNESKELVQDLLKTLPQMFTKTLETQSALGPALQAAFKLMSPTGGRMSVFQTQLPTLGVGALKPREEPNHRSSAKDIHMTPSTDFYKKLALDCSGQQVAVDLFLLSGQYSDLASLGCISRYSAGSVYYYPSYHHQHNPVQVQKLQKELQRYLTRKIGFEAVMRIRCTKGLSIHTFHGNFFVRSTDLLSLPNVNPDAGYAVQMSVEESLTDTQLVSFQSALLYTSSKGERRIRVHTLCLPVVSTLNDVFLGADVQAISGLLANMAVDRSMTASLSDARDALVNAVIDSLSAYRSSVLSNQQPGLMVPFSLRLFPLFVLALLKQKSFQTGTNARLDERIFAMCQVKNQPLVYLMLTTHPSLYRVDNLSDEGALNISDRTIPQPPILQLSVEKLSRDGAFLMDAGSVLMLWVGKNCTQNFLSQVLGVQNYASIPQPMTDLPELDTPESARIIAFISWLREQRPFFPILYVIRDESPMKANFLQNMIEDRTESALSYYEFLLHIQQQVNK
Sequence of UniProt Q15287 (Q15287 whole entry, looked up): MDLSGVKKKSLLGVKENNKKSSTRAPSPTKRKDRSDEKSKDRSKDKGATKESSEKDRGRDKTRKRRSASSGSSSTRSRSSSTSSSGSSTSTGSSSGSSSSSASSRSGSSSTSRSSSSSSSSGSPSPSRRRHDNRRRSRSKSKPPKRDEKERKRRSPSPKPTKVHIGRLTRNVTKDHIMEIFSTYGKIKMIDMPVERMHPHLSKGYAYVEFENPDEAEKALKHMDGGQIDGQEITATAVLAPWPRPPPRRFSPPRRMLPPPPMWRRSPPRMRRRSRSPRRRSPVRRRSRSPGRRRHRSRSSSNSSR
Sequence of UniProt Q9HB90 (Q9HB90 whole entry, looked up): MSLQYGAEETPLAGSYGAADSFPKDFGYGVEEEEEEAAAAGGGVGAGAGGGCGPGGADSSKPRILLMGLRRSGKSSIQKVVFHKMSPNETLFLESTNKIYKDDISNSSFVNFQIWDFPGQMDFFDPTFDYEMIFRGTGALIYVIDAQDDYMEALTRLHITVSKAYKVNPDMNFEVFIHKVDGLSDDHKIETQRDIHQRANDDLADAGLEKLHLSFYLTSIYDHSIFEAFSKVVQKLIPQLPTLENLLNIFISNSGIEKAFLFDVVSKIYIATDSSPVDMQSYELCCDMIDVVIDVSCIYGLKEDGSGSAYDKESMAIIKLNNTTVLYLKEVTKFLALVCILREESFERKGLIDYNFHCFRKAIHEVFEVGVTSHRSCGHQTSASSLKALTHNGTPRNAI
Sequence of UniProt Q9H6H4 (Q9H6H4 whole entry, looked up): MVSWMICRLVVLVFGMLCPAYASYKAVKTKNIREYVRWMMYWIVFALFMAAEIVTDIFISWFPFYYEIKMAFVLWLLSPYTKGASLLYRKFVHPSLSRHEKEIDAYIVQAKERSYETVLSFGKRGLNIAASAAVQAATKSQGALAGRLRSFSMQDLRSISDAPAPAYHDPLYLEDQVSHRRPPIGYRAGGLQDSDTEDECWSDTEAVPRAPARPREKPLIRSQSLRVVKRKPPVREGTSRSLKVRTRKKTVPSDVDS
Sequence of UniProt Q9UKM9 (Q9UKM9 whole entry, looked up): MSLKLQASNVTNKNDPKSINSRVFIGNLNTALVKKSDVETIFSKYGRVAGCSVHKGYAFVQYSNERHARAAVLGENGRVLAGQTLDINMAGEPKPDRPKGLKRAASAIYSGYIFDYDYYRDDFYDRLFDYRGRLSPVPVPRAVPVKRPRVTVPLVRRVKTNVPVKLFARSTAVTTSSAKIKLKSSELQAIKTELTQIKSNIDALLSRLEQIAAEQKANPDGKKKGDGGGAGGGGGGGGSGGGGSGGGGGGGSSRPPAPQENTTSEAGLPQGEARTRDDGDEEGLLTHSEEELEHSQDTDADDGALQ
Sequence of UniProt O75116 (O75116 whole entry, looked up): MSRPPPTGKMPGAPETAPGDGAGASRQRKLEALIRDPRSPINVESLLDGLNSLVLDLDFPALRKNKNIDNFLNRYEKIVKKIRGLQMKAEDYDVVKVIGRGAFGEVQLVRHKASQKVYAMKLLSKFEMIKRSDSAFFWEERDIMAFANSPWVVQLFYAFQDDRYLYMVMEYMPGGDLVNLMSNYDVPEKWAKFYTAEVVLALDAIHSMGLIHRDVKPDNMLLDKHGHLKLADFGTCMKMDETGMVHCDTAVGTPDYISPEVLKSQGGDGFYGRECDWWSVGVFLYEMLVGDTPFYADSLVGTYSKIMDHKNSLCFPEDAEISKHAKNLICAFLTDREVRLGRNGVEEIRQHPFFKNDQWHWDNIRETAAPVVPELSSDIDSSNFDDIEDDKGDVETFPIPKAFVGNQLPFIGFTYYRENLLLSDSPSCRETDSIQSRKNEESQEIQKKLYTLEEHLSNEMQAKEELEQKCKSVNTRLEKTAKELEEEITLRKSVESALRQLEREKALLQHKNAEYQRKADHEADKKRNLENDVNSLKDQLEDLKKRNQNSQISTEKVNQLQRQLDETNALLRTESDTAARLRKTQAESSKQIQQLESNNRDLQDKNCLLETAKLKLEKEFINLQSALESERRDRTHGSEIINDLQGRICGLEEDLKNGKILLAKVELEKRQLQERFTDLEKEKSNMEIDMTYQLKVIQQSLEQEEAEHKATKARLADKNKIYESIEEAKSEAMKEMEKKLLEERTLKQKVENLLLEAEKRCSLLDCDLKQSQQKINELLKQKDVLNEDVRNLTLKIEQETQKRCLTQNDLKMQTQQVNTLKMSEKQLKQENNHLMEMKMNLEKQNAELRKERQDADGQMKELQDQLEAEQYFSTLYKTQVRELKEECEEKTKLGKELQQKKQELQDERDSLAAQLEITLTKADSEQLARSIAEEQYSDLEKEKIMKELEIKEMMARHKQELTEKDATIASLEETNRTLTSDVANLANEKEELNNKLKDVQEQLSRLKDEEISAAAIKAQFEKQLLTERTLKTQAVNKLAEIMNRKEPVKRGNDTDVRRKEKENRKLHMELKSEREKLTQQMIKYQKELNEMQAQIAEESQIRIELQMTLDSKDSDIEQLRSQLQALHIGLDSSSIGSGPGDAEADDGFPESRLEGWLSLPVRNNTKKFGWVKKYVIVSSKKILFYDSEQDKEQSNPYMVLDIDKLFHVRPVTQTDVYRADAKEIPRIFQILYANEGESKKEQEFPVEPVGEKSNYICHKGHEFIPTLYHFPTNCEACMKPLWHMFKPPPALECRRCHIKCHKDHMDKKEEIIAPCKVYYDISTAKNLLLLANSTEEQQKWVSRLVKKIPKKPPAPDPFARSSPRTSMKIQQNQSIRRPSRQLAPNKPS
Sequence of UniProt Q7L099 (Q7L099 whole entry, looked up): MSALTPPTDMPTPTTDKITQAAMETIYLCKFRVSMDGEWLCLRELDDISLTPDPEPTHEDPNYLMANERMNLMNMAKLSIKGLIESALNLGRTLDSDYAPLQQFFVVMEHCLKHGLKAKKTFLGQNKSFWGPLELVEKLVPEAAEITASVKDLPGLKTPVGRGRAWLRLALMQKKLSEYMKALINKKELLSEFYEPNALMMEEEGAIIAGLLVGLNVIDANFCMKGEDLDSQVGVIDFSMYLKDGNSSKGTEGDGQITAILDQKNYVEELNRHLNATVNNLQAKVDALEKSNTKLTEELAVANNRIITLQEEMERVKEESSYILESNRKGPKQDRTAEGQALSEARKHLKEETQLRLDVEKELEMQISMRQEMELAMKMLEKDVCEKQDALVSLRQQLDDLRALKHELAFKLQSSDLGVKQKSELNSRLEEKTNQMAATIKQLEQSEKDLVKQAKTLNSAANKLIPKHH
Sequence of UniProt P60903 (P60903 whole entry, looked up): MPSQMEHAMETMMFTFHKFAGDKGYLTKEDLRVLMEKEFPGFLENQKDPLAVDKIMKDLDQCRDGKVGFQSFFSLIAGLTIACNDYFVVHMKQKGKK

log2 fold change, inactive:
RBM33 (UniProt Q96EV2) 0
RPA1 (UniProt P27694) -0.024
RPS6KA2 isoform 2 (UniProt Q15349) 0.013
RBM4 (UniProt Q9BWF3) 0.077
RSRC2 (UniProt Q7L4I2) 0.019
S100A10 (UniProt P60903) -0.102
RAPGEF4 (UniProt Q8WZA2) -0.14
SDCBP (UniProt O00560) 0.115
RECQL (UniProt P46063) 0.012
RPS4X (UniProt P62701) 0.082
RPS3 (UniProt P23396) 0.063
RPS2 (UniProt P15880) 0.08
RBM39 (UniProt Q14498) -0.125
REEP4 (UniProt Q9H6H4) 0.055
RBM8A (UniProt Q9Y5S9) 0.061
RAB8B (UniProt Q92930) -0.04
SCD (UniProt O00767) 0.023
RUFY3 isoform 3 (UniProt Q7L099) -0.046
RRAGC (UniProt Q9HB90) 0.021
SKP1 (UniProt P63208) 0.008
SIK3 (UniProt H0Y4E8) 0.021
RPS6KA3 (UniProt P51812) 0.037
SH3GL1 (UniProt Q99961) -0.008
SAAL1 (UniProt Q96ER3) 0.093
RAB5C isoform 2 (UniProt P51148) -0.006
RNPEP (UniProt Q9H4A4) 0.004
RALY (UniProt Q9UKM9) -0.001
SASH1 (UniProt O94885) 0.053
RTF2 (UniProt Q9BY42) -0.069
ROCK2 (UniProt O75116) -0.049
RPL31 (UniProt P62899) 0.098
SART3, A0A499FI31 0.023
RPS5 (UniProt P46782) 0.037
RNPS1 (UniProt Q15287) 0.064
SEC24A (UniProt O95486) 0.024
RBM27 (UniProt Q9P2N5) 0.054
RPS21 (UniProt P63220) -0.016
